Reference: PubChem BioAssay (NCATS)
Inconclusive results are not listed. Activity calls are given as the source filed them. Calls follow the shape of the full dose curve.

Tests used:
[1] = Primary qHTS for inhibitors of SARS-S pseudo-typed particle cell entry (AID 1479145); details: SARS-S pseudotyped particle cell entry, luciferase reporter; series mostly up to 57.1 µM; also: nearly all actives have a fitted effect of over 45% in size
[2] = Primary qHTS for Huh7 cytotoxicity: counterscreen for inhibitors of MERS-S pseudotyped particle cell entry (AID 1479147); details: cell viability read-out; series mostly up to 57.1 µM
[3] = Primary qHTS for inhibitors of MERS-S pseudo-typed particle cell entry (AID 1479149); details: MERS-S pseudotyped particle entry, luciferase; series mostly up to 57.1 µM; also: nearly all actives have a fitted effect of over 60% in size
[4] = Primary qHTS for Vero E6 cytotoxicity: counterscreen for inhibitors of SARS-S pseudo-typed particle cell entry (AID 1479150); details: cell viability; series mostly up to 57.1 µM
% is scaled to controls: 0 for no effect and ±100 for the full control effect.

S=P(N1CC1)(N1CC1)N1CC1
inactive: outcome [1] inactive [at 0.573 µM] | activity change, negative = cytotoxicity [2] -8.32% [at 0.573 µM] | activity change, negative = inhibition [3] 3.72% [at 0.573 µM] | activity change, negative = cytotoxicity [4] -9.38% [at 0.573 µM]

Nc1nc(-c2ccccc2)c(Br)c(=O)[nH]1
inactive: Potency [1] | Potency [2] | Potency [3] | Potency [4]

Cc1c(C(C)C)c(=O)n(-c2ccccc2)n1C
inactive: Potency [1] | Potency [2] | Potency [3] | Potency [4]

Nc1ccn(C[C@@H](CO)OCP(=O)(O)O)c(=O)n1
inactive: outcome [1] inactive [at 0.573 µM] | outcome [2] inactive [at 0.573 µM] | outcome [3] inactive [at 0.573 µM] | activity change, negative = cytotoxicity [4] -5.43% [at 0.573 µM]

CCO[C@H](Cc1ccc(OCCc2ccc(OS(C)(=O)=O)cc2)cc1)C(=O)O
inactive: Potency [1] | Potency [2] | Potency [3] | Potency [4]

CC1(C)O[C@H]2CC(=O)OC[C@]23[C@H]2CC[C@@]4(C)[C@H](c5ccoc5)OC(=O)[C@H]5O[C@]54[C@]2(C)C(=O)C[C@@H]13
inactive: Potency [1] | Potency [2] | Potency [3] | Potency [4]

O=C(O)CSCC(=O)NC1CCSC1=O (stereo unspecified)
inactive: Potency [1] | Potency [2] | Potency [3] | Potency [4]

CC(=O)c1ccc(S(=O)(=O)NC(=O)NC2CCCCC2)cc1
inactive: Potency [1] | Potency [2] | Potency [3] | Potency [4]

Cc1ccccc1C(=O)N1CC/C(=N\OS(=O)(=O)O)c2ccc(Cl)cc21
inactive: Potency [1] | Potency [2] | Potency [3] | Potency [4]

CCN1CCN(C(=O)N[C@@H](C(=O)N[C@@H]2C(=O)N3[C@@H]2SC(C)(C)[C@H]3C(=O)O)c2ccccc2)C(=O)C1=O
inactive: Potency [1] | Potency [2] | Potency [3] | Potency [4]

CC(C)=CCC/C(C)=C/CO
inactive: Potency [1] | Potency [2] | Potency [3] | Potency [4]

NS(=O)(=O)c1ccc(Cl)c(S(N)(=O)=O)c1
inactive: Potency [1] | Potency [2] | Potency [3] | Potency [4]

COC(=O)C1=C(C)NC(C)=C(C(=O)OCCc2ccc(N3CCN(C(c4ccccc4)c4ccccc4)CC3)cc2)C1c1cccc([N+](=O)[O-])c1 (stereo unspecified)
inactive: Potency [1] | Potency [2] | Potency [3] | Potency [4]

NC(=O)c1ncn([C@@H]2O[C@H](CO)[C@@H](O)[C@H]2O)c1O
inactive: Potency [1] | Potency [2] | Potency [3] | Potency [4]

CCOc1cc(OCC)c(C(=O)CCC(=O)O)cc1OCC
inactive: Potency [1] | Potency [2] | Potency [3] | Potency [4]

CN(CC1(C)CCCO1)S(=O)(=O)c1ccc(Cl)c(S(N)(=O)=O)c1 (stereo unspecified)
inactive: Potency [1] | Potency [2] | Potency [3] | Potency [4]

NC(=O)c1cc[n+](CC2=C(C(=O)[O-])N3C(=O)[C@@H](NC(=O)Cc4cccs4)[C@H]3SC2)cc1
inactive: Potency [1] | Potency [2] | Potency [3] | Potency [4]

C[C@@H](CN1CC(=O)NC(=O)C1)N1CC(=O)NC(=O)C1
inactive: Potency [1] | Potency [2] | Potency [3] | Potency [4]

CC(=O)NS(=O)(=O)c1ccc(N)cc1
inactive: Potency [1] | Potency [2] | Potency [3] | Potency [4]

CN1CCN(CC(=O)N2c3ccccc3C(=O)Nc3cccnc32)CC1
inactive: activity change, negative = inhibition [1] -4.78% [at 5.34 µM] | activity change, negative = cytotoxicity [2] 1.37% [at 5.34 µM] | outcome [3] inactive [at 5.34 µM] | outcome [4] inactive [at 5.34 µM]

CN(C)CCN(Cc1ccsc1)c1ccccn1
inactive: Potency [1] | Potency [2] | Potency [3] | Potency [4]

CN(C)CCc1c[nH]c2ccc(Cn3cncn3)cc12
inactive: Potency [1] | Potency [2] | Potency [3] | Potency [4]

Cc1noc(NS(=O)(=O)c2ccc(N)cc2)c1C
inactive: Potency [1] | Potency [2] | Potency [3] | Potency [4]

NC[C@H]1O[C@H](O[C@H]2[C@H](O[C@@H]3O[C@H](CO)[C@@H](O)[C@H]3O)C(O)[C@H](N)C[C@@H]2N)[C@H](N)[C@@H](O)[C@@H]1O (stereo partly specified)
inactive: outcome [1] inactive [at 11.4 µM] | outcome [2] inactive [at 11.4 µM] | outcome [3] inactive [at 11.4 µM] | activity change, negative = cytotoxicity [4] 0.563% [at 11.4 µM]

CCC(C(=O)NC(=O)NC(C)=O)c1ccccc1 (stereo unspecified)
inactive: Potency [1] | Potency [2] | Potency [3] | Potency [4]

CC(=O)O[C@@H]1C(=O)O[C@@H]2[C@H]1OC(=O)[C@@H]2OC(C)=O
inactive: Potency [1] | Potency [2] | Potency [3] | Potency [4]

O=C(Cn1ccnc1[N+](=O)[O-])NCc1ccccc1
inactive: Potency [1] | Potency [2] | Potency [3] | Potency [4]

CC(C)CN(C[C@@H](O)[C@H](Cc1ccccc1)NC(=O)O[C@H]1CO[C@H]2OCC[C@H]21)S(=O)(=O)c1ccc(N)cc1
inactive: Potency [1] | Potency [2] | Potency [3] | Potency [4]

COc1ccc2cc([C@H](C)C(=O)O)ccc2c1
inactive: Potency [1] | Potency [2] | Potency [3] | Potency [4]

Cc1onc(-c2ccccc2)c1-c1ccc(S(N)(=O)=O)cc1
inactive: Potency [1] | Potency [2] | Potency [3] | Potency [4]

NS(=O)(=O)c1cc2c(cc1Cl)NC(C(Cl)Cl)NS2(=O)=O (stereo unspecified)
inactive: Potency [1] | Potency [2] | Potency [3] | Potency [4]

NS(=O)(=O)c1cc2c(cc1Cl)NC(CC1CCCC1)NS2(=O)=O (stereo unspecified)
inactive: Potency [1] | Potency [2] | Potency [3] | Potency [4]

CC(C)(Oc1ccc(C2CC2(Cl)Cl)cc1)C(=O)O (stereo unspecified)
inactive: Potency [1] | Potency [2] | Potency [3] | Potency [4]

Nc1ccc(S(=O)(=O)NC(=O)c2ccccc2)cc1
inactive: Potency [1] | Potency [2] | Potency [3] | Potency [4]

CC(=O)SCC(CC(=O)c1ccc(C)cc1)C(=O)O (stereo unspecified)
inactive: Potency [1] | Potency [2] | Potency [3] | Potency [4]

O=S(=O)(O)CCS
inactive: Potency [1] | Potency [2] | Potency [3] | Potency [4]

Nc1ccc(S(=O)(=O)Nc2ccc(Cl)nn2)cc1
inactive: Potency [1] | Potency [2] | Potency [3] | Potency [4]

CCCC(=O)OCOC(=O)C1=C(C)NC(C)=C(C(=O)OC)C1c1cccc(Cl)c1Cl (stereo unspecified)
inactive: Potency [1] | Potency [2] | Potency [3] | Potency [4]

CCc1cc(C(N)=S)ccn1
inactive: Potency [1] | Potency [2] | Potency [3] | Potency [4]

CC(C)(C)C(=O)Oc1ccc(S(=O)(=O)Nc2ccccc2C(=O)NCC(=O)O)cc1
inactive: Potency [1] | Potency [2] | Potency [3] | Potency [4]

COc1cc2c3cc1Oc1cc(ccc1O)C[C@@H]1c4c(cc(OC)c(O)c4Oc4ccc(cc4)C[C@@H]3N(C)CC2)CC[N+]1(C)C
inactive: Potency [1] | Potency [2] | Potency [3] | Potency [4]

CSCC[C@H](NC(=O)[C@H](Cc1ccc(OS(=O)(=O)O)cc1)NC(=O)[C@@H](N)CC(=O)O)C(=O)NCC(=O)N[C@@H](Cc1c[nH]c2ccccc12)C(=O)N[C@@H](CCSC)C(=O)N[C@@H](CC(=O)O)C(=O)N[C@@H](Cc1ccccc1)C(N)=O
inactive: Potency [1] | Potency [2] | Potency [3] | Potency [4]

Cc1cc(O)cc(C)c1Cl
inactive: Potency [1] | Potency [2] | Potency [3] | Potency [4]

CCCCCCCC/C=C/C(=O)O
inactive: Potency [1] | Potency [2] | Potency [3] | Potency [4]

O=C(c1ccccc1)c1ccccc1
inactive: Potency [1] | Potency [2] | Potency [3] | Potency [4]

CCOC(=O)C1=C(C)NC(C)=C(C(=O)OC)C1c1cccc([N+](=O)[O-])c1 (stereo unspecified)
inactive: Potency [1] | Potency [2] | Potency [3] | Potency [4]

NC(=O)N1c2ccccc2C=Cc2ccccc21
inactive: Potency [1] | Potency [2] | Potency [3] | Potency [4]

Cn1nnc2c(C(N)=O)ncn2c1=O
inactive: Potency [1] | Potency [2] | Potency [3] | Potency [4]

C[C@]12C=CC(=O)C=C1[C@@H](F)C[C@@H]1[C@@H]2[C@@H](O)C[C@@]2(C)[C@H]1CC[C@]2(O)C(=O)CO
inactive: Potency [1] | Potency [2] | Potency [3] | Potency [4]
